# ChEMBL document CHEMBL4513146, “CO-ADD screening of Karazin Kharkiv National University (Ukraine) compounds”
# Measured potencies and affinities stand elsewhere.
# Tests used:
# [1] = test system: Staphylococcus aureus; settings: Concentration 32 ug.mL-1;; ASSAY_TEST Inhibition of Bacterial Growth; detection method Absorption (OD600); MEDIA CAMHB; plate type 384well; NBS; CORNING #3640; time 18 hr
# [2] = test system: Escherichia coli; settings: Concentration 32 ug.mL-1;; ASSAY_TEST Inhibition of Bacterial Growth; detection method Absorption (OD600); MEDIA CAMHB; plate type 384well; NBS; CORNING #3640; time 18 hr
SMILES,Inhibition [1],Inhibition [2]
Cc1ccc(-c2cc3c4nnc(CCC(=O)NCc5ccc(C(F)(F)F)cc5)n4ccn3n2)cc1C,3.78%,-2.88%
COc1ccc(NC(=O)Cn2nc3nc(N4CCOCC4)ccn3c2=O)cc1Cl,7.8%,-5.98%
Cc1cccc(C)c1NC(=O)Cn1nc2c(Sc3cccc(F)c3)nccn2c1=O,9.75%,-2.6%
COC(=O)c1cccc(NC(=O)Cn2nc3ccc(-c4ccc(C)c(C)c4)nn3c2=O)c1,2.69%,-10.93%
CC(C)c1nnc2c(=O)n(CC(=O)Nc3ccc(Cl)cc3)c3ccccc3n12,11.52%,1.04%
COc1ccc(NC(=O)Cn2nc3c4cc(-c5ccc(C)c(C)c5)nn4ccn3c2=O)cc1Cl,-7.37%,0.15%
COc1ccc(-c2cc3c4nnc(SCC(=O)N(C)c5ccccc5)n4ccn3n2)cc1,-6.7%,-0.99%
O=C(Cn1nc2c(N3CCOCC3)nccn2c1=O)NCc1ccccc1Cl,17.61%,4.36%
COc1ccc(NC(=O)Cn2nc3ccc(Sc4ccccc4)nn3c2=O)cc1,7.63%,-10.85%
COc1ccccc1-n1ccn2c(SCc3cccc(Cl)c3)nnc2c1=O,-2.16%,-0.92%
CN(C(=O)Cn1nc2nc(Nc3ccc(F)cc3)ccn2c1=O)c1ccccc1,-13.79%,-1.66%
COc1cc(NC(=O)C(C)Sc2nnc3c(=O)n(-c4ccccc4OC)ccn23)cc(OC)c1 (centres undefined),15.1%,-4.09%
